Source: ChEMBL document CHEMBL3988442, “University of Dundee, Small-Polar-MMV Screening Library” (2021)
Screen size: about 48,000 compounds; about 13,000 (27%) showed an effect of 50% or more. This is one part of the list.

Each compound was assayed on Wolbachia pipientis (assay: Anti-Wolbachia Cell-Based Screen). Settings: 5 µM.
Assay type: functional
Design: scale not given: in the data most compounds retested in dose-response had high values

SMILES	Percent Effect [%]
Cc1ccc2c(c1)c(CNC(=O)C1CCN(C(C)C)CC1)nn2C	-24.27
Cc1ncccc1NC(=O)[C@@H]1CC[C@@H]2[C@@H](CCN2Cc2cnn(C)c2)O1.O=C(O)C(F)(F)F.O=C(O)C(F)(F)F.O=C(O)C(F)(F)F	-6.669
CC(C)c1ccc(CS(=O)(=O)Cc2nc(N)nc(N(C)C)n2)cc1	-6.914
CC(C)(C)C(=O)N1CCN(CCOc2cccc(C#N)c2)CC1	23.12
CCN1CCC(Cn2ccc3ccc(C(=O)OC)cc3c2=O)C1 (configuration not stated)	-7.454
O=C(Cc1ccsc1)N1C[C@@H]2C[C@@H](c3nnc(C4CC4)o3)O[C@@H]2C1	1.752
COc1ccc(Oc2ncccc2F)cc1CN1CCCC1	-25.38
CCn1c(C2CCCN(Cc3ccnc4ccccc34)C2)nn(C)c1=O (configuration not stated)	0.7157
Cc1ccsc1CN(CCN(C)C)C(=O)C1=NNC(=O)CC1	-65.43
Cc1ccc2nc(C3CCCN3Cc3scnc3C)[nH]c2c1 (configuration not stated)	-7.773
Cc1noc(C)c1CNC(=O)Nc1ccc(N2CCOC2=O)cc1	99.13
Cn1ccc(C(=O)N(CC(F)F)c2cccc(Cl)c2)cc1=O	-3.04
CN(C)C(=O)[C@@H]1C[C@@H]2CCN(Cc3ccc4c(c3)OCO4)C[C@@H]2O1.O=C(O)C(F)(F)F	-14.9
O=C(C1CCC1)N1CCC(C(=O)N2CCC(c3ccc(F)cc3)C2)CC1 (configuration not stated)	15.47
FC(F)(F)Sc1ccccc1NCc1nc(C2CC2)no1	0.6009
Cc1n[nH]c(C2CN(C(=O)c3cc(C4CC4)on3)CCO2)n1 (configuration not stated)	119.9
CCS(=O)(=O)c1ccccc1N1CCC(NC(=O)c2ccc[nH]2)CC1	7.844
Cc1cc(C)n(CC2CCCN2CC(=O)Nc2nnc(C)s2)n1 (configuration not stated)	-4.484
Cn1c(CN2CCCC2c2noc(C3CC3)n2)cc(=O)n(C)c1=O (configuration not stated)	-13.43
O=S1(=O)CCC(N(Cc2nc3ccccc3o2)Cc2cccs2)C1 (configuration not stated)	98.01
COC(=O)c1cccc(S(=O)(=O)N2CSCC2C(=O)N(C)C2CC2)c1 (configuration not stated)	-20.06
O=C(c1cccs1)N1CCN(C(=O)c2ncoc2-c2ccco2)CC1	-2.664
COc1cc(C)nc(N2CCN(C(=O)CCn3cc(C)cn3)CC2)n1	-7.08
Cn1cc(C(=O)Nc2ccnc(Oc3ccccc3)c2)ccc1=O	-17.65
O=C(Cc1ccc2c(c1)OCCO2)N1CCCC(n2cncn2)C1 (configuration not stated)	8.803
COc1cccc(CNC(=O)Nc2ccc3[nH]nnc3c2)c1OC	-10.07

SMILES	Percent Effect [%]
CCN1CCC(CC(=O)N2CCCCC2CCn2cccn2)CC1 (configuration not stated)	1.727
CCc1nccn1-c1cncc(C2CCCN2Cc2ccc(F)cc2)n1 (configuration not stated)	-3.137
CC(C)Sc1ncccc1C(=O)NCc1cccc(N(C)C)c1	97.33
CC(=O)N1CCN(C(=O)CN2CCc3c(ncn3C3CC3)C2)CC1	17.74
CS(=O)(=O)N1CCCC(C(=O)Nc2cnn(Cc3ccc(Cl)cc3)c2)C1 (configuration not stated)	106.8
CN(C)S(=O)(=O)c1ccc(OCCNCCn2cccn2)cc1	11.92
O=C(NCCNc1ncccn1)NCCc1c(F)cccc1F	4.613
O=C(O)c1ccnc(-c2ccnc(N3CCC4(CCO4)CC3)n2)c1	-4.14
COCC(=O)N1CCCC(c2cccc(-n3ccnc3)n2)C1 (configuration not stated)	83.17
O=C(NCCc1cccc(O)c1)NC1CCN(c2ccccc2)C1=O (configuration not stated)	-1.396
O=C(c1ccnn1-c1ccc2ccccn12)N1CCCC1	84.68
CS(=O)(=O)N1CCC(c2nnc(CN3CCCC3)n2C2CC2)CC1	-12.66
COC(=O)c1cccc(S(=O)(=O)Nc2ccc(Cl)c(C(N)=O)c2)c1	-9.655
CCc1nc(CNc2ccc(C(=O)NCc3ccco3)cc2C)no1	-7.097
Cn1nccc1C1CCN(Cc2cnn(-c3ccccc3)n2)CC1	-1.945
Cc1nc(CC(=O)NCCN2CCC(c3ccccc3C)C2)cs1 (configuration not stated)	-10.54
NC(=O)CN1CCC(C(=O)NCc2ccc3c(c2)OCCCO3)CC1	-4.067
CC(C)(C)c1nc(CN2CCCC2Cn2cccn2)no1 (configuration not stated)	10.76
Cc1nc(CNC(=O)CCN2CCN(c3ccccc3)CC2)oc1C	0.8962
Fc1ccc(Cc2cccc(C3CCN(C4CCOCC4)CC3)n2)cc1	122.8
Cc1cnn(C2CN(Cc3noc(C)n3)C2)c1	14.64
COc1cnc(C2(O)CCN(C(=O)c3ccco3)CC2)c(OC)n1	113.8
Cc1cc(C)cc(C2(C(=O)NCC3CCN(CC(F)(F)F)C3)CC2)c1 (configuration not stated)	144.8
C=C1C(C)(C)[C@H]2CC[C@]1(C(=O)N1CCC(Cn3cc(CO)nn3)CC1)C2	87.91
Cc1ccc(-c2ccnc(NC(C)c3c(C)n[nH]c3C)n2)c(C)n1 (configuration not stated)	5.666
Cc1c(C(=O)N2CCC2(C)C)nnn1-c1cccc2cnccc12	16.96

SMILES	Percent Effect [%]
COCCOC(=O)N1C[C@H]2CC[C@@H]1CN(C1Cc3ccccc3C1)C2	9.586
CCc1noc(CN(C)C2CCN(c3sccc3C#N)C2=O)n1 (configuration not stated)	0.9243
CN(Cc1cc[nH]n1)C(C(=O)O)c1ccc(Cl)cc1 (configuration not stated)	-11.22
O=C(C[S+]([O-])Cc1cccc(F)c1)NC1CCCC1 (configuration not stated)	-2.524
CNC(=O)c1ccc(C2CN(C(=O)c3cnn(C)c3)CCO2)nc1 (configuration not stated)	109.7
COCCc1noc(-c2ccc(-c3ccc(N)nc3)nc2)n1	3.848
O=C(C1CCCN(Cc2cccnc2)C1)N1CCc2sccc2C1 (configuration not stated)	6.643
CCN(CC)C1CCN(C(=O)c2cc3cc(C)cc(C)c3nc2C)CC1.Cl	152.2
COc1ccc(C(CC(=O)NCc2n[nH]c(N)n2)c2ccccc2)cc1 (configuration not stated)	-21.33
NC(=O)NC(=O)CN1CCN(CC2CC2)c2ccccc21	-3.453
N#Cc1ccc(C(=O)N2CCc3c(COCC4CC4)cncc3C2)cc1	120.9
CC(C)NC(=O)NCCCOC1CCOCC1	-1.893
CC1c2ncc(CN3CCN(C)CC3)n2CCN1Cc1cnn(C)c1.O=C(O)C(F)(F)F.O=C(O)C(F)(F)F.O=C(O)C(F)(F)F (configuration not stated)	96.74
CCOc1c(Br)cc(CNC(C)c2nnc3n2CCC3)cc1OC (configuration not stated)	-3.79
COCCN1CCC(CN(C)c2ncnc3c2c(C)nn3C)C1 (configuration not stated)	-22.39
O=C(NCC1CCOC1)c1csc(-c2ccc(F)cc2)n1 (configuration not stated)	81.86
O=C(CCn1ccnc1)N1CC[C@@H](c2ccc3ccccc3c2)[C@H](O)C1	3.256
COc1ccc(CN2CCC3(CC2)CN(c2ccccn2)CCO3)cc1.O=C(O)C(F)(F)F.O=C(O)C(F)(F)F	-0.9926
CCS(=O)(=O)N1CC[C@H]2O[C@@H](c3nnc(C)o3)CC[C@H]21	-3.387
O=C(Nc1ccc(F)cc1)C1CNCCN1C(=O)CSc1ccncc1 (configuration not stated)	-2.751
O=C(Nc1cccnc1)c1noc2c1CN(S(=O)(=O)C1CC1)CC2	3.652
CCOCC1c2c(cnn2C)CCN1C(=O)c1cc(C)on1.O=C(O)C(F)(F)F (configuration not stated)	118
C[C@H]1C[C@H]2CN(C(=O)C3=CCCC3)CC[C@H]2O1	-4.42
CN(Cc1ccco1)C1CCC12CCN(C(=O)c1ccncc1)CC2 (configuration not stated)	-36.28
Cn1cc(C(=O)Nc2ccc(CC(=O)NCC(F)(F)F)cc2)nn1	-7.927
Cc1cc(CNC(=O)c2cn(CCC3CCCCN3)nn2)on1 (configuration not stated)	-16.72

SMILES	Percent Effect [%]
CCN(Cc1ccncc1)C(=O)c1cc(C)c(C)c(S(N)(=O)=O)c1	3.273
Cc1ccsc1CNC1CCCc2c1cnn2C.Cl (configuration not stated)	-3.429
Cc1cccc(CN2C[C@H]3CCC[C@@]3(COCc3csc(C)n3)C2)n1.O=C(O)C(F)(F)F.O=C(O)C(F)(F)F	-5.241
Cc1ccoc1C(=O)N1CCc2ncnc(-c3cnn(C)c3)c2CC1	95.42
C[S+]([O-])c1cccc(NC(=O)N(CCC#N)Cc2ccccn2)c1 (configuration not stated)	-5.424
O=C(O)C(F)(F)F.O=C(O)C(F)(F)F.c1cnc(N2C[C@H]3CCN(CCN4CCCC4)C[C@H]3C2)cn1	87.36
CCOc1ncccc1CNC(=O)Nc1ccccc1	95.65
CC(C)(C)CC(=O)N[C@@H]1CO[C@H](CNC(=O)c2ccncc2)[C@H]1O	-7.962
COc1cccc2c1OCC(C(=O)N1Cc3ccccc3C1)C2 (configuration not stated)	-46.74
Cc1cnn(CC2CCCCN2C(=O)c2ccnc(N(C)C)c2)c1 (configuration not stated)	-6.114
O=C(CCn1cncn1)N1CCCC1c1noc(C2CC2)n1 (configuration not stated)	89.8
CCN1CC(C(=O)NC(C)(C)C(=O)OC)CC1=O (configuration not stated)	77.38
NCc1ccnc(Oc2ccc(F)cc2)c1	111.3
Cc1nc(C2CCCN2CCc2cccs2)no1 (configuration not stated)	-9.357
COc1ccc(-c2cccc3c2OC(CN)C3)cc1F (configuration not stated)	-8.297
Cc1cc(C)n(C2CCN(C(=O)CN3C(=O)CSc4ccccc43)C2)n1 (configuration not stated)	-2.821
Cc1cccc(-c2cccc(CC3(C(=O)O)CCOCC3)c2)c1	103
O=C1CC[C@H]2CN(c3ncccc3F)CC[C@H]2N1CCc1ccccc1	4.939
COc1c(CNCC(O)c2cccc(F)c2)c(C(C)C)nn1C (configuration not stated)	6.756
c1cncc(COCC2CN(Cc3ccco3)Cc3ccnn3C2)c1 (configuration not stated)	-0.3306
O=C1NCc2ccccc2CC12CCN(Cc1c(F)cccc1Cl)C2 (configuration not stated)	159.3
Cc1noc([C@@H]2C[C@H]3CN(CC4CCOCC4)C[C@H]3O2)n1.O=C(O)C(F)(F)F	45.83
COc1cccc(N2CCN(Cc3ncc[nH]3)CC2=O)c1	-4.353
CCCSCC(=O)N1CCN(c2ccc(C)cc2)CC1C (configuration not stated)	-1.95
